# Source: PubChem BioAssay (Tox21)
# A number with no mark means an inactive call. Results filed as inconclusive are left out. Where a call stands in place of a potency, no number is given. Calls of active or inactive are those of the source. The call rests on the fitted dose curve; in most records, active means well fitted curve in the direction sought with a large enough effect in the repeat runs; inconclusive means weak or mixed curves; inactive means no such curve, though single readings can be large; an effect the other way counts as inactive or inconclusive.
# Tests used:
# [1] = A CellTox Green Cytotoxicity Assay to monitor cytotoxicity in HepG2 cells - 16 hour (AID 1224876); further: nearly all actives have a fitted effect of over 45% in size; further: potency means the concentration at half of the fitted maximal effect
# Method in brief: (§1)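 HepG2 cells were seeded together with the CellTox Green dye at 600 cells/well, left 5 h at 37 C/5% CO2, then given compounds in DMSO. Fluorescence from dye bound to dead-cell DNA was read repeatedly over 40 h of treatment at 37 C.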
# [2] = qHTS RealTime-Glo MT Cell Viability Assay in HepG2 cells - 32 hour (AID 1224877); further: nearly all actives have a fitted effect of over 55% in size
# Method in brief: (§2)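 HepG2 suspension premixed with RealTime-Glo reagents is plated at 600 cells per well and left 5 h at 37 C/5% CO2. Compounds in DMSO then go in, and bioluminescence reflecting viable cell number is recorded over 40 h.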
# [3] = A CellTox Green Cytotoxicity Assay to monitor cytotoxicity in HepG2 cells - 24 hour (AID 1224878); further: nearly all actives have a fitted effect of over 45% in size; further: potency means the concentration at half of the fitted maximal effect
# Method in brief: as §1
# [4] = A CellTox Green Cytotoxicity Assay to monitor cytotoxicity in HepG2 cells - 40 hour (AID 1224879); further: nearly all actives have a fitted effect of over 40% in size; further: potency means the concentration at half of the fitted maximal effect
# Method in brief: as §1
# [5] = qHTS RealTime-Glo MT Cell Viability Assay in HEK293 cells - 0 hour (AID 1224880); further: top concentration of the series differs between compounds; nearly all actives have a fitted effect of over 45% in size
# Method in brief: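 HEK293 cells mixed with RealTime-Glo reagents (NanoLuc plus cell-permeant prosubstrate) at 600 cells/well, preincubated 5 h at 37 C/5% CO2, then given 23 nL compound in DMSO. Nonlytic luminescence from viable cells was read at 0, 8, 16, 24, 32 and 40 h.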
# [6] = A CellTox Green Cytotoxicity Assay to monitor cytotoxicity in HEK293 cells - 32 hour (AID 1224881); further: nearly all actives have a fitted effect of over 40% in size; further: potency means the concentration at half of the fitted maximal effect
# Method in brief: (§3)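 HEK293 cells premixed with CellTox Green dye were seeded at 600 cells/well and left 5 h at 37 C/5% CO2 before pin transfer of 23 nL compound in DMSO. Fluorescence from dye bound to dead-cell DNA was read during 40 h treatment.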
# [7] = A CellTox Green Cytotoxicity Assay to monitor cytotoxicity in HepG2 cells - 0 hour (AID 1224882); further: nearly all actives have a fitted effect of over 35% in size; further: potency means the concentration at half of the fitted maximal effect
# Method in brief: as §1
# [8] = A CellTox Green Cytotoxicity Assay to monitor cytotoxicity in HepG2 cells - 32 hour (AID 1224883); further: nearly all actives have a fitted effect of over 50% in size; further: potency means the concentration at half of the fitted maximal effect
# Method in brief: as §1
# [9] = A CellTox Green Cytotoxicity Assay to monitor cytotoxicity in HEK293 cells - 8 hour (AID 1224884); further: nearly all actives have a fitted effect of over 35% in size; further: potency means the concentration at half of the fitted maximal effect
# Method in brief: as §3
# [10] = qHTS RealTime-Glo MT Cell Viability Assay in HepG2 cells - 16 hour (AID 1224885); further: nearly all actives have a fitted effect of over 50% in size
# Method in brief: as §2
SMILES,Potency [1],outcome [2],Potency [3],Potency [4],outcome [5],Potency [6],Potency [7],Potency [8],Potency [9],outcome [10]
COCCOCCOCCOC,inactive,inactive,inactive,inactive,inactive,inactive,inactive,inactive,inactive,inactive
CCCCCCCCCCCCCC(=O)OC,inactive,inactive,inactive,inactive,inactive,inactive,inactive,inactive,inactive,inactive
CC(C)COC(=O)CC(C(=O)OCC(C)C)S(=O)(=O)O (configuration not stated),inactive,inactive,inactive,inactive,inactive,inactive,inactive,inactive,inactive,inactive
C[Si]1(C)N[Si](C)(C)N[Si](C)(C)N1,inactive,inactive,inactive,inactive,inactive,inactive,inactive,inactive,inactive,inactive
NS(=O)(=O)c1ccc(Cl)c(S(N)(=O)=O)c1,inactive,inactive,inactive,inactive,inactive,inactive,inactive,inactive,inactive,inactive
O=C(/C=C/c1ccccc1)NCCO,9.52 µM (active),inactive,6.74 µM (active),6.01 µM (active),inactive,6.74 µM (active),6.01 µM (active),8.49 µM (active),9.52 µM (active),inactive
C=C(C)[C@@H]1CC[C@@H](C)C[C@@H]1O,inactive,inactive,inactive,inactive,inactive,inactive,inactive,inactive,inactive,inactive
COc1ccc(NS(=O)(=O)c2ccc(N)cc2)nn1,inactive,inactive,inactive,inactive,inactive,inactive,inactive,inactive,inactive,inactive
COc1cc([N+](=O)[O-])ccc1N,inactive,inactive,inactive,inactive,inactive,inactive,inactive,inactive,inactive,inactive
O=c1[nH]c(=O)c2ccccc2o1,inactive,inactive,inactive,inactive,inactive,inactive,inactive,inactive,inactive,inactive
Nc1cc(C(=O)O)ccc1Cl,inactive,inactive,inactive,inactive,inactive,inactive,inactive,inactive,inactive,inactive
COc1ccc(/C=N/NC(=O)c2ccncc2)cc1OC,inactive,inactive,inactive,inactive,inactive,inactive,inactive,inactive,inactive,inactive
CC(C)CCC(=O)CCC(C)C,inactive,inactive,inactive,inactive,inactive,inactive,inactive,inactive,inactive,inactive
CC(C)CCCCCCOC(=O)C1CCCCC1C(=O)OCCCCCCC(C)C (configuration not stated),inactive,inactive,inactive,inactive,inactive,inactive,inactive,inactive,inactive,inactive
COc1cccc2sc(N)nc12,inactive,inactive,inactive,inactive,inactive,inactive,inactive,inactive,inactive,inactive
Cc1cccc(Nc2ccncc2S(=O)(=O)NC(=O)NC(C)C)c1,inactive,inactive,inactive,inactive,inactive,inactive,inactive,inactive,inactive,inactive
CCC(CO)CO,inactive,inactive,inactive,inactive,inactive,inactive,inactive,inactive,inactive,inactive
CCCCCCCCCOCC1CO1 (configuration not stated),inactive,inactive,inactive,inactive,inactive,inactive,inactive,inactive,inactive,inactive
CCC(C)(C)C1CCC(=O)CC1,inactive,inactive,inactive,inactive,inactive,inactive,inactive,inactive,inactive,inactive
CC(C)=CC(C)(C)C,inactive,inactive,inactive,inactive,inactive,inactive,inactive,inactive,inactive,inactive
CCN(CC)C(=O)C1CN2CCc3cc(OC)c(OC)cc3C2CC1OC(C)=O (configuration not stated),inactive,inactive,inactive,inactive,inactive,inactive,inactive,inactive,inactive,inactive
C=C(C)C(=O)OCCCCCCOC(=O)C(=C)C,inactive,inactive,inactive,inactive,inactive,inactive,inactive,inactive,inactive,inactive
CC(=O)OC(C(=O)c1ccccc1)c1ccccc1 (configuration not stated),inactive,inactive,inactive,inactive,inactive,inactive,inactive,inactive,inactive,inactive
C1CCN2C[C@@H]3C[C@@H](CN4CCCC[C@@H]34)[C@H]2C1,inactive,inactive,inactive,inactive,inactive,inactive,inactive,inactive,inactive,inactive
CO[Si](CCCS)(OC)OC,inactive,inactive,inactive,inactive,inactive,inactive,inactive,inactive,inactive,inactive
CCN(Cc1cccc(S(=O)(=O)O)c1)c1ccccc1,inactive,inactive,inactive,inactive,inactive,inactive,inactive,–,inactive,inactive

SMILES,Potency [1],outcome [2],Potency [3],Potency [4],outcome [5],Potency [6],Potency [7],Potency [8],Potency [9],outcome [10]
CCOC(=O)C(C)(C)C,inactive,inactive,inactive,inactive,inactive,inactive,inactive,–,inactive,inactive
CC1(N)CCC(C(C)(C)N)CC1 (configuration not stated),inactive,inactive,inactive,inactive,inactive,inactive,inactive,–,inactive,inactive
CCCCC(CC)C(=O)OC(C)C (configuration not stated),inactive,inactive,inactive,inactive,inactive,inactive,inactive,inactive,inactive,inactive
O=C1c2ccccc2-c2ccccc21,inactive,inactive,inactive,inactive,inactive,inactive,inactive,–,inactive,inactive
CC(=O)Nc1ccc(C)cc1,inactive,inactive,inactive,inactive,inactive,inactive,inactive,–,inactive,inactive
CCCOCCOCCOCCO,inactive,inactive,inactive,inactive,inactive,inactive,inactive,–,inactive,inactive
COc1cc2c3cc1Oc1cc(ccc1O)C[C@@H]1c4c(cc(OC)c(O)c4Oc4ccc(cc4)C[C@@H]3N(C)CC2)CC[N+]1(C)C,inactive,inactive,inactive,inactive,inactive,inactive,inactive,–,inactive,inactive
CC(=O)c1ccc2c(c1)CCCC2,inactive,inactive,inactive,inactive,inactive,inactive,inactive,inactive,inactive,inactive
CC(C)SCc1ccco1,inactive,inactive,inactive,inactive,inactive,inactive,inactive,–,inactive,–
CC(=O)OC(C)(C)Cc1ccccc1,inactive,inactive,inactive,inactive,inactive,inactive,inactive,–,inactive,inactive
CCCCC(CC)COC(=O)c1ccccc1 (configuration not stated),inactive,inactive,inactive,inactive,inactive,inactive,inactive,inactive,inactive,inactive
CC(C)(C)NCCO,inactive,inactive,inactive,inactive,inactive,inactive,inactive,inactive,–,inactive
C[C@H]1O[C@H](O[C@H]2[C@H](O)[C@@H](O)[C@@H](O[C@H]3[C@H](O)[C@@H](O)[C@H](O)O[C@@H]3CO)O[C@@H]2CO)[C@H](O)[C@@H](O)[C@@H]1N[C@H]1C=C(CO)[C@@H](O)[C@H](O)[C@H]1O,inactive,inactive,inactive,inactive,inactive,inactive,inactive,inactive,inactive,inactive
C=C(C)C(=O)OC,inactive,inactive,inactive,inactive,inactive,inactive,inactive,inactive,inactive,inactive
O=C(Oc1ccccc1C(=O)O)c1ccccc1O,inactive,inactive,inactive,inactive,inactive,inactive,inactive,inactive,inactive,inactive
CCC(=O)c1ccc(O)cc1,inactive,inactive,inactive,inactive,inactive,inactive,inactive,–,inactive,inactive
CCCCCCCC[Si](OCC)(OCC)OCC,inactive,inactive,inactive,inactive,inactive,inactive,inactive,–,inactive,–
CC(C)COC(=O)CCCCC(=O)OCC(C)C,inactive,inactive,inactive,inactive,inactive,inactive,inactive,–,inactive,inactive
COC(/C=C(\C)CCC=C(C)C)OC,inactive,inactive,inactive,inactive,inactive,inactive,inactive,–,inactive,inactive
CCC1COC(=O)O1 (configuration not stated),inactive,inactive,inactive,inactive,inactive,inactive,inactive,inactive,inactive,inactive
CCC(C)(CCC(C)C)C(=O)[O-].CCC(C)(CCC(C)C)C(=O)[O-].[Zn+2] (configuration not stated),inactive,inactive,inactive,inactive,inactive,inactive,inactive,–,inactive,inactive
COc1cc2c(Nc3ccc(Br)cc3F)ncnc2cc1OCC1CCN(C)CC1,inactive,inactive,inactive,inactive,inactive,inactive,inactive,inactive,–,inactive
FC(F)(F)c1ccc(Cl)cc1Cl,inactive,inactive,inactive,inactive,inactive,inactive,–,inactive,inactive,–
CCOC(=O)OCC/C(SC(=O)OCC)=C(\C)N(C=O)Cc1cnc(C)nc1N,inactive,inactive,inactive,inactive,inactive,inactive,inactive,–,inactive,–
C=C[Si](C)(C)O[Si](C)(C)C=C,inactive,inactive,inactive,inactive,inactive,inactive,inactive,–,inactive,inactive
